Experimental data as given in the supplement of paper PMC8728848.
Many of the other results were omitted from the sample, so the strongest signals are more common in it than they were.

Tests used:
Experiment in all cases: glycan array binding signal (z-score within array); higher = stronger binding
Conditions in all cases: glycan notation: IUPAC condensed, linker removed
GalNAc(a1-3)GalNAc = biological target: GalNAc(a1-3)GalNAc
Outline: (§1)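 Arrays were curated from the Consortium for Functional Glycomics database, 3228 in total, and kept only where the protein sequence was available. Binding is expressed as a within-array Z-score. This score was averaged across arrays of the same protein sequence at different concentrations or buffers and across linkers, and negative values can be read as non-binding.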

[1] = biological target: GalNAc(b1-4)GlcNAc(b1-2)Man(a1-3)[GalNAc(b1-4)GlcNAc(b1-2)Man(a1-6)]Man(b1-4)GlcNAc(b1-4)GlcNAc
Outline: as §1

[2] = biological target: GalNAc(b1-4)GlcNAc(b1-3)GalNAc(b1-4)GlcNAc
Outline: as §1

Glc(a1-6)Glc(a1-6)Glc = biological target: Glc(a1-6)Glc(a1-6)Glc
Outline: as §1

GlcA(b1-3)Gal = biological target: GlcA(b1-3)Gal
Outline: as §1

[3] = biological target: GlcNAc(b1-2)Man(a1-3)[GlcNAc(b1-4)][GlcNAc(b1-2)Man(a1-6)]Man(b1-4)GlcNAc(b1-4)[Fuc(a1-6)]GlcNAc
Outline: as §1

[4] = biological target: GlcNAc(b1-3)Gal(b1-4)GlcNAc(b1-2)[GlcNAc(b1-3)Gal(b1-4)GlcNAc(b1-6)]Man(a1-6)[GlcNAc(b1-3)Gal(b1-4)GlcNAc(b1-2)Man(a1-3)]Man(b1-4)GlcNAc(b1-4)GlcNAc
Outline: as §1

[5] = biological target: GlcNAc(b1-3)Gal(b1-4)GlcNAc(b1-3)Gal(b1-4)GlcNAc(b1-2)Man(a1-3)[GlcNAc(b1-3)Gal(b1-4)GlcNAc(b1-3)Gal(b1-4)GlcNAc(b1-2)Man(a1-6)]Man(b1-4)GlcNAc(b1-4)[Fuc(a1-6)]GlcNAc
Outline: as §1

[6] = biological target: GlcNAc(b1-3)Gal(b1-4)GlcNAc(b1-3)Gal(b1-4)GlcNAc(b1-2)[GlcNAc(b1-3)Gal(b1-4)GlcNAc(b1-3)Gal(b1-4)GlcNAc(b1-6)]Man(a1-6)[GlcNAc(b1-3)Gal(b1-4)GlcNAc(b1-3)Gal(b1-4)GlcNAc(b1-2)Man(a1-3)]Man(b1-4)GlcNAc(b1-4)[Fuc(a1-6)]GlcNAc
Outline: as §1

[7] = biological target: GlcNAc(b1-3)Gal(b1-4)GlcNAc(b1-3)GalNAc
Outline: as §1

[8] = biological target: Kdn(a2-3)Gal(b1-4)[Fuc(a1-3)]GlcNAc
Outline: as §1

[9] = biological target: Man(a1-2)Man(a1-2)Man(a1-3)Man
Outline: as §1

[10] = biological target: Neu5Ac(a2-3)Gal(b1-3)GalNAc
Outline: as §1

[11] = biological target: Neu5Ac(a2-3)Gal(b1-3)GalNAc6S
Outline: as §1

[12] = biological target: Neu5Ac(a2-3)Gal(b1-3)GlcNAc(b1-6)GalNAc
Outline: as §1

[13] = biological target: Neu5Ac(a2-3)Gal(b1-3)[Fuc(a1-4)]GlcNAc(b1-3)Gal(b1-3)[Fuc(a1-4)]GlcNAc
Outline: as §1

[14] = biological target: Neu5Ac(a2-3)Gal(b1-3)[Neu5Ac(a2-6)]GlcNAc(b1-3)[Fuc(a1-3)[Gal(b1-4)]GlcNAc(b1-6)]Gal(b1-4)Glc
Outline: as §1

[15] = biological target: Neu5Ac(a2-3)Gal(b1-4)GlcNAc(b1-3)Gal(b1-4)GlcNAc(b1-3)[Neu5Ac(a2-3)Gal(b1-4)GlcNAc(b1-3)Gal(b1-4)GlcNAc(b1-6)]GalNAc
Outline: as §1

[16] = biological target: Neu5Ac(a2-3)Gal(b1-4)GlcNAc(b1-6)[Gal(b1-3)]GalNAc
Outline: as §1

[17] = biological target: Neu5Ac(a2-3)Gal(b1-4)[Fuc(a1-3)]GlcNAc(b1-3)Gal(b1-4)GlcNAc
Outline: as §1

[18] = biological target: Neu5Ac(a2-6)Gal(b1-4)GlcNAc(b1-2)Man(a1-3)[Neu5Ac(a2-6)Gal(b1-4)GlcNAc(b1-2)Man(a1-6)]Man(b1-4)GlcNAc(b1-4)[Fuc(a1-6)]GlcNAc
Outline: as §1

[19] = biological target: Neu5Ac(a2-6)Gal(b1-4)GlcNAc(b1-3)Gal(b1-4)GlcNAc(b1-3)Gal(b1-4)GlcNAc
Outline: as §1

[20] = biological target: Neu5Ac(a2-6)Gal(b1-4)GlcNAc(b1-3)Gal(b1-4)GlcNAc(b1-3)Gal(b1-4)GlcNAc(b1-2)Man(a1-3)[Neu5Ac(a2-6)Gal(b1-4)GlcNAc(b1-3)Gal(b1-4)GlcNAc(b1-3)Gal(b1-4)GlcNAc(b1-2)Man(a1-6)]GalNAc
Outline: as §1

[21] = biological target: Neu5Ac(a2-6)Gal(b1-4)GlcNAc(b1-3)GalNAc
Outline: as §1

[22] = biological target: Neu5Ac(a2-8)Neu5Ac(a2-3)[GalNAc(b1-4)]Gal(b1-4)Glc
Outline: as §1

[23] = biological target: Neu5Ac(a2-8)Neu5Ac(a2-8)Neu5Ac(a2-3)Gal(b1-4)Glc
Outline: as §1

[24] = biological target: Neu5Ac(a2-8)Neu5Gc(a2-3)Gal(b1-4)GlcNAc
Outline: as §1

[25] = biological target: Neu5Gc(a2-3)Gal(b1-3)[Fuc(a1-4)]GlcNAc
Outline: as §1

B1: PX14343F-bfa-562-20-562 (Bacteroides fragilis) (protein)
chain: CDDFLDSFPQDTVTNENFWKSKEDADKVLVDIYASLLPKDAIFFDEAMSDNAYLVWDWWGGAQQVANGSYTTSGEIPTNRWNGSYEVIRKCWFLLEGIEKIEDISEQDKNKIIGETYFMLAYNYYVLTSYFGDVPLVTKTLAIPESKQLVRTPKAEVVDYAINKLKEAAVMLEGLSQEKGRVTADACRFLIARMYLYNGDYSNVLETVKLLEGKYQLYREGDTPYEDLFSGVAENSCEVILSVVCDKRVGEIYTSHGGNGIMLLKGITGEDPYRGVTPSGSLVDAYPMADGRLIHEAGSSYDPKKPYEGRDPRFYQSIVYPTGQIKYLDVETGTVKERLYDPEDPTTVPEHQYNYSQPSATGYMWNKYIDYSVYAMNSVWDCTNDIIVFRYADVLLMKAEALLQTKGESAKEEVCNLIDQLRDRCSCGRVHRENYNSKDELMELLKNERRIELANEGLRYMDLIRWKDAEKNTIVTGVGLTGQMYGAYMRKDGVGKDDKTVDVDNTPRRYIETRYFNASKGYLFPIPQKERDLNPNLTQNPNW
glycan array binding signal (z-score) (GalNAc(a1-3)GalNAc): 0.306
glycan array binding signal (z-score) [1]: 2.1
glycan array binding signal (z-score) [2]: 0.152
glycan array binding signal (z-score) (Glc(a1-6)Glc(a1-6)Glc): -0.43
glycan array binding signal (z-score) (GlcA(b1-3)Gal): -0.822
glycan array binding signal (z-score) [3]: -0.489
glycan array binding signal (z-score) [4]: 1.87
glycan array binding signal (z-score) [5]: 1.72
glycan array binding signal (z-score) [6]: 0.546
glycan array binding signal (z-score) [7]: 0.486
glycan array binding signal (z-score) [8]: -0.468
glycan array binding signal (z-score) [9]: -0.59
glycan array binding signal (z-score) [10]: -0.546
glycan array binding signal (z-score) [11]: -0.506
glycan array binding signal (z-score) [12]: 1.15
glycan array binding signal (z-score) [13]: -0.121
glycan array binding signal (z-score) [14]: -0.957
glycan array binding signal (z-score) [15]: 1.61
glycan array binding signal (z-score) [16]: -0.723
glycan array binding signal (z-score) [17]: 0.262
glycan array binding signal (z-score) [18]: 1.09
glycan array binding signal (z-score) [19]: -0.047
glycan array binding signal (z-score) [20]: 2.16
glycan array binding signal (z-score) [21]: -0.734
glycan array binding signal (z-score) [22]: 1.74
glycan array binding signal (z-score) [23]: 0.121
glycan array binding signal (z-score) [24]: 19.1
glycan array binding signal (z-score) [25]: -0.055
